High-throughput results: PubChem, several laboratories
Shown are actives, neighbours in structure and some others; about 2.2% of the full set was active somewhere.
aSyn 5UTR inh – MLPCN primary screen, SNCA 5' untranslated region; alpha-synuclein 5'UTR reporter, inhibitor activity; AID 1813, 2009; inhibition, % (tested at 7.5 µM); hit rate 0.82% among 300,000; in the data active = inhibition above about 60%;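 also: H4 neuroglioblastoma cells stably carrying SNCA 5'UTR luciferase fusion; 0% = DMSO wells and 100% = positive control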
APP transl inh – inhibitors of APP translation via 5'UTR reporter, primary screen, APP 5'UTR luciferase, SH-SY5Y cells; inhibition, % at 2 µM; hit rate 0.82% among 190,000; SH-SY5Y APP 5'UTR-luciferase reporter, luminescence; AID 1285, 2008;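 active = inhibition above a set limit, derived from the sample mean plus 3 SD, cut at about 45% in these data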
KLF5 inh – KLF5 expression inhibitors, primary screen, DLD-1 cells, luminescence | DLD-1 KLF5 promoter-luciferase reporter | inhibition, % at 5 µM | hit rate 0.23% among 290,000;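 active = inhibition above a per-plate limit of that plate's mean compound inhibition plus 3 SD, cut at about 60% in these data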;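 also: 0% = DMSO wells and 100% = LY294002 at 200 µM; higher means less KLF5 promoter-driven luciferase light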
Ba/F3 V617F tox – reduced viability of JAK2V617F-dependent Ba/F3 cells, primary screen, JAK2V617F inhibitor project, cell-based, Ba/F3 EpoR-JAK2V617F, luminescence; AID 1446, 2008; hit rate 1.1% among 220,000; ATP luminescence; inhibition, % at 5.6 µM;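 active = inhibition above the campaign mean plus 3 SD over all tested compounds, cut at about 24% in these data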;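 also: cytokine-independent growth of Ba/F3 cells driven by EpoR plus mutant JAK2; 0% = DMSO-treated cells and 100% = JAK inhibitor I control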
BaF3 parental – parental Ba/F3 cell viability inhibition, counter-screen for JAK2V617F inhibitor project, murine pro-B, CellTiter-Glo luminescence | CellTiter-Glo ATP luminescence | inhibition, % at 5.6 µM | hit rate 1.1% among 220,000;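 active = inhibition above a per-campaign cutoff, the mean inhibition of all tested compounds plus 3 SD, cut at about 27% in these data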;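 also: 0% = DMSO wells and 100% = JAK Inhibitor I control wells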
IEC-6 cytotox – cytotoxicity in IEC-6 intestinal epithelial cells, primary screen, cytotoxicity control for KLF5 inhibitor project, cell-based, luminescence. hit rate 0.78% among 290,000. IEC-6 cytotoxicity, luminescence viability. inhibition, % at 5 µM. AID 1825, 2009; in the data active = inhibition above about 22%;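 also: 0% = plate median of test compound wells and 100% = cytotoxic reference compound wells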
BaF3 tox 2 – parental Ba/F3 cell viability inhibition, counter-screen for JAK2V617F inhibitor project, murine pro-B, CellTiter-Glo luminescence; AID 1520, 2009; inhibition, % at 5.6 µM; shares compounds with Ba/F3 V617F tox; hit rate 31% among 580; cells kept alive by added IL-3;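 active = cell growth inhibition above the hit limit set in the earlier mutant JAK2 cell screen, cut at about 27% in these data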;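 also: plate controls were DMSO-treated cells for no effect and JAK Inhibitor I control wells for full effect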
JAK2V617F conf – viability loss in Ba/F3 EpoR-JAK2V617F cells, confirmation, JAK2V617F inhibitor project, cell-based, luminescence, triplicate; shares compounds with Ba/F3 V617F tox; CellTiter-Glo luminescence; inhibition, % at 5.6 µM; hit rate 66% among 580; AID 1521, 2009;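 active = mean inhibition above the hit cutoff derived in the earlier primary screen, cut at about 25% in these data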;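 also: 0% = DMSO-treated cells and 100% = JAK inhibitor I control wells; higher means lower luminescence from reduced cell ATP and viability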
Numbers without * were called inactive; ? = inconclusive; / = no result shown.

SMILES | aSyn 5UTR inh | APP transl inh | KLF5 inh | Ba/F3 V617F tox | BaF3 parental | IEC-6 cytotox | BaF3 tox 2 | JAK2V617F conf
CSc1cccc(NC(=S)N(CCCN2CCC(C)CC2)Cc2cccs2)c1 | -19.0 | 1.1 | -9.0 | 0.7 | 8.4 | 6.1 | / | /
COC(=O)C1=CN(c2ccc(OC)cc2)C=C(C(=O)OC)C1c1cc(OC)c(OC)cc1OC | 7.7 | / | 4.5 | / | / | -3.1 | / | /
COc1cc(C2C(C#N)=C(N)Oc3cc(N)ccc32)cc(OC)c1OC (centres undefined) | / | 95.3* | 6.6 | -3.5 | 3.3 | -0.9 | / | /
COc1ccc(-n2cc(-c3ccccc3)nc2SC)cc1 | -121.3 | -75.7 | -46.6 | 0.1 | 7.2 | -5.4 | / | /
CC1CCN(C2=C(NS(=O)(=O)c3ccccc3)C(=O)c3ccccc3C2=O)CC1 | -9.5 | / | -55.5 | 1.2 | -2.4 | -3.2 | / | /
CCOc1cc(C#N)c(NC(=O)c2ccco2)cc1OCC | -0.1 | -12.2 | 22.6 | 39.1* | 15.0 | 21.3 | 17.4 | 23.6*
Cc1ccc(C)c(Sc2ccc(NC(=O)CCl)cc2)c1 | -13.8 | 60.0* | -14.3 | 50.0* | 3.6 | 6.2 | 7.3 | 86.1*
CCCC(=O)Nc1nc(C)c(-c2csc(Nc3cc(OC)ccc3OC)n2)s1 | ? | -2.2 | -6.9 | 3.9 | 6.1 | 1.4 | / | /
COc1ccc(/C=N/n2cnc3c([nH]c4ccc(F)cc43)c2=O)cc1CN1CCCC1 | 16.5 | / | 27.7 | 40.5* | 14.8 | -0.5 | 10.9 | 29.9*
Nc1ccc(Nc2nc(-c3cc4ccccc4oc3=O)cs2)cc1 | -199.9 | -94.8 | -77.1 | 84.1* | 14.2 | -9.8 | 77.4* | 99.3*
O=C(NCc1ccccn1)C(=O)NCc1ccccn1 | -15.9 | 9.4 | -24.4 | -3.0 | 54.0* | -1.4 | / | /
Cc1ccc(C)c(NC(=S)N2CCC(NC(=O)c3ccco3)CC2)c1 | -2.2 | / | 7.1 | / | / | 3.3 | / | /
CS(=O)(=O)N(CC(=O)N1CCN(Cc2ccccc2)CC1)c1ccccc1Br | 3.3 | / | -4.0 | / | / | 5.1 | / | /
O=C(NCc1ccccc1)c1ccc(S(=O)(=O)N2CCCC2)cc1 | 28.5 | 50.9* | 2.5 | -3.3 | -0.5 | 4.5 | / | /
O=C(N/N=C\c1ccc(Cl)s1)C1COc2ccccc2O1 (centres undefined) | -66.7 | / | -6.5 | 1.0 | -3.1 | 3.1 | / | /
O=C(O)CC1(CC(=O)Nc2ccccc2Br)CCCC1 | 16.4 | / | / | / | / | / | / | /
O=C(Nc1ccc(N2CCCC2)c(Cl)c1)c1ccco1 | -113.2 | -211.1 | -149.4 | 4.5 | 4.5 | -3.1 | / | /
Cc1ccc(NC(=S)N2CCN(C3CCCCC3)CC2)cc1 | -19.8 | -6.5 | -12.6 | 60.9* | 7.0 | -7.3 | 24.5 | 40.1*
Cc1ccc(C)c(S(=O)(=O)/N=C2\C=C(NS(=O)(=O)c3ccccc3)C(=O)c3ccccc32)c1 | 20.4 | / | 10.0 | / | / | -1.1 | / | /
CCN(CC)c1nc(-c2cccc(OC)c2O)nc2ccccc12 | 8.6 | 52.0* | -4.7 | -2.3 | 4.2 | 1.7 | / | /
COc1ccc(C2C3=C(CCCC3=O)Nc3nc(-c4cc(OC)c(OC)c(OC)c4)nn32)cc1OC (centres undefined) | -5.8 | -3.4 | -25.1 | -0.1 | 93.0* | 0.8 | / | /
Cc1ccc(C23CC4CC(CC(CC(=O)N5CCOCC5)(C4)C2)C3)cc1 | 2.7 | 10.6 | 1.4 | 96.8* | 5.3 | -2.2 | 2.7 | 15.8
O=C(/C=C/c1ccco1)Nc1ccc(-c2nc3ccccc3[nH]2)cc1 | 89.3* | 86.0* | -37.5 | 11.3 | 2.6 | -6.0 | / | /
Cc1cc(O)c(-c2cc(C(=O)Nc3ccc(S(=O)(=O)N4CCOCC4)cc3)[nH]n2)cc1C | 13.8 | -10.3 | -12.9 | -2.3 | 2.7 | 2.0 | / | /
O=C(Nc1ccc(N2CCCC2)c(Cl)c1)c1ccc([N+](=O)[O-])cc1 | -52.9 | -13.2 | -15.4 | -2.2 | 1.9 | 4.3 | / | /
SMILES | aSyn 5UTR inh | APP transl inh | KLF5 inh | Ba/F3 V617F tox | BaF3 parental | IEC-6 cytotox | BaF3 tox 2 | JAK2V617F conf
Cc1ccc(-c2cc(=O)c3cc(F)ccc3[nH]2)cc1 | -40.7 | -6.1 | -21.9 | 0.5 | 4.5 | -6.1 | / | /
Cc1nc2ccccc2c(=O)n1/N=C/c1ccccc1 | -41.5 | -11.6 | -2.9 | -6.5 | -2.9 | 4.7 | / | /
COC(=O)c1ccc(NC(=O)C(C)Oc2ccccc2)cc1 (centres undefined) | 10.4 | -15.8 | -15.3 | 25.9* | 3.9 | -3.1 | -6.8 | -16.8
CC(C)(C)c1cc(NC(=O)CCl)n(-c2ccccc2)n1 | -59.9 | / | 1.5 | 30.4* | -9.1 | -7.5 | -4.6 | 81.1*
CC1CCN(S(=O)(=O)c2ccc(NC(=O)c3ccncc3)cc2)CC1 | -1.1 | / | -37.4 | / | / | 3.0 | / | /
O=S(=O)(c1ccc(Cl)cc1)N1CCN(C(=S)NCC2CCCO2)CC1 (centres undefined) | -1.7 | / | -18.2 | / | / | -2.8 | / | /
COc1cccc(/C=N/Nc2ncnc3c2ncn3Cc2ccccc2)c1O | 101.9* | 88.3* | 11.9 | 71.0* | 58.6* | 0.5 | / | /
O=C(Nc1ccnn1C1CCN(C2CCOCC2)CC1)c1cccc(F)c1 | 16.1 | / | -38.0 | / | / | 3.3 | / | /
N=c1c2c3c(sc2ncn1Cc1ccco1)CCCCC3 | -25.2 | 5.2 | -11.6 | 24.6* | 0.7 | 4.2 | -4.9 | 8.2
O=c1[nH][nH]cc1C=Nc1cc(Cl)ccc1O | -48.8 | 20.6 | -13.8 | 4.9 | 2.9 | 2.9 | / | /
O=C(CSc1n[nH]c(-c2ccncc2)n1)Nc1ccc(Br)cc1 | -6.6 | / | -0.5 | / | / | 5.7 | / | /
CCCCN=C1NN=C(c2ccc3c(c2)OCCO3)CS1 | -30.1 | -80.2 | 28.1 | -5.6 | 7.5 | -2.8 | / | /
C=CCn1c(C)csc1=Nc1ccc(C(=O)O)cc1 | -9.4 | 6.4 | -23.5 | 1.3 | 5.1 | -5.6 | / | /
COc1ccc(OCC(O)Cn2c(=N)n(Cc3ccccc3)c3ccccc32)cc1 (centres undefined) | 2.0 | 3.7 | 0.6 | 68.5* | 22.6 | 17.9 | 5.0 | 34.9*
COc1c(Cl)cc(C(=O)NN)cc1Cl | 98.7* | 92.2* | 14.7 | 42.0* | 21.0 | 52.4* | -5.5 | -2.0
O=C(NN=C1CCCC1)c1[nH]c2ccc(Br)cc2c1-c1ccccc1 | / | / | 2.6 | -5.3 | 5.7 | -3.7 | / | /
CC(C)Oc1ccc(CNC(=S)Nc2ccccc2)cc1Cl | 8.4 | / | -11.2 | / | / | -3.8 | / | /
Cc1ccc(N/C(=C\C(=O)c2ccccc2)C(=O)O)cc1 | -157.5 | -60.0 | -12.1 | 40.2* | 8.7 | 12.8 | -2.5 | -1.5
